# Bioassay records from PubChem BioAssay.
# Most compounds without a hit are left out; they make up all but 3.9% or so of the library.
# Autofluor counter: compound fluorescence in toxin protease inhibitor counterscreen | compound autofluorescence counterscreen, microsphere flow cytometry; stronger effect = higher value | fluorescence intensity (concentration not given with the values) | actives 3.1% (n = 360,000); in the data active means fluorescence intensity above about 16000; inconclusive means no clear call, values can overlap the other calls
# BoNT-A LC inh2: blocks Botulinum neurotoxin A light chain protease; actives 0.17% (n = 360,000); AID 588499; inhibition, % at 10 µM; multiplex microsphere protease substrate cleavage, flow cytometry
# BoNT F protease: blocks Botulinum neurotoxin F light chain protease | Multiplex microsphere protease cleavage assay, flow cytometry | inhibition, % at 10 µM | actives 0.22% (n = 360,000) | AID 588497; in the data active means inhibition above about 35%, passing the limit was not always enough; inconclusive means no clear call, values can overlap the other calls
# MazF activator: increases E. coli MazEF RNase cleavage of RNA | P0AE70 | AID 504720 | activation, % at 20 µM | actives 0.32% (n = 350,000) | FAM/BHQ RNA-DNA oligo cleavage fluorescence, 5 h; in the data active means activation above about 50%
# Target sequence (P0AE70 whole entry, looked up): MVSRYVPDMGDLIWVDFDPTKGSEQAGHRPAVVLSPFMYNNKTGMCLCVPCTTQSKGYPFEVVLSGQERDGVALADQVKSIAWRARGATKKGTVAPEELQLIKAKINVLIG
# BH1578 lux ind: induces V. cholerae light production without autoinducers. V. cholerae BH1578 lux reporter, luminescence, 6 h. activation, % at 18.7 µM. actives 0.16% (n = 350,000); in the data active means activation mostly above about 9.7%, no sharp cut-off; inconclusive means no clear call, values can overlap the other calls; inactive means mostly below about 3.7%
# Anthrax LF inh2: anthrax lethal factor protease inhibition. multiplex microsphere protease cleavage assay, LF. inhibition, % at 10 µM. actives 0.12% (n = 360,000). AID 588501
# Hits are given with their value; . = inactive; ? = inconclusive; / = no result shown; ! = a repeat was not active. Unless noted, no stated cut-off is given here; in the data, active means inhibition above about 30%; inconclusive means no clear call, values can overlap the other calls; inactive means below that.
SMILES,Autofluor counter,BoNT-A LC inh2,BoNT F protease,MazF activator,BH1578 lux ind,Anthrax LF inh2
N#CC1=C(N)C(C#N)(C#N)C(c2cccnc2)C2CN(C(=O)OCc3ccccc3)CC=C12 (centres undefined),.,.,.,.,/,.
CN(C)S(=O)(=O)Nc1ccc(C(=O)O)cc1,21783,.,.,.,.,.
Cc1c(NC(=O)CSc2nnc(C(C)Oc3ccc(Cl)cc3)n2-c2ccccc2)c(=O)n(-c2ccccc2)n1C (centres undefined),18398,.,.,.,.,.
COc1ccc(-c2noc(-c3ccccc3C(=O)Nc3cccnc3)n2)cc1,.,.,.,.,.,.
Cc1[nH]c(=O)c(C#N)c2c1CSC(C)(C)C2,.,.,.,.,.,.
CCOC(=O)C1CCCN(C(=O)c2ccc(SC(F)(F)F)cc2)CC1 (centres undefined),.,.,.,/,.,.
Cc1ccc(NC(=O)COC(=O)CCc2c(C)nc3ncnn3c2C)cc1C,.,.,.,.,.,.
NS(=O)(=O)c1ccc(CCNC(=O)c2ccc(NS(=O)(=O)c3ccc4[nH]c(=O)[nH]c4c3)cc2)cc1,.,.,.,.,.,.
O=C(NCc1ccc2c(c1)OCO2)c1ccc(CS(=O)(=O)c2cccc(C(F)(F)F)c2)o1,.,.,.,.,.,.
CCc1[nH]c(=O)c(C#N)c2c1CSC(C)(C)C2,23170,?,.,.,.,.
COCCNC(=S)N(CCc1c(C)[nH]c2ccccc12)Cc1cccnc1,.,.,.,.,.,.
c1ccc(CNc2ncnc3ccccc23)cc1,20097!,.,.,.,.,.
CCCOc1ccc(/C=C/C(=O)NC2CCCCC2)cc1,.,.,.,.,.,.
CC(C)(C)C(=O)N1CCN(c2ccc([N+](=O)[O-])c(-n3nc(-c4ccccc4)c4ccccc4c3=O)c2)CC1,.,.,.,.,.,.
O=C(NCc1ccc2c(c1)OCO2)c1ccco1,.,.,.,.,.,.
CCOc1ccc(CC(=O)Nc2sc(Cc3ccccc3)cc2C(N)=O)cc1OCC,17390,.,.,.,.,.
CCOc1cc2c3c(c1)C1(Nc4ccccc4S1)C(=O)N3C(C)(C)CC2C (centres undefined),23624,?,.,.,.,.
COc1ccccc1NC(=O)c1ccc(S(=O)(=O)N2CCOCC2)cc1,22270,?,.,.,.,.
Cc1ccc(S(=O)(=O)N[C@@H](CC(C)C)C(=O)NCc2ccco2)cc1,23101,?,.,.,.,.
O=C(Nc1ccc(O)c(-c2nc3ccccc3s2)c1)c1cccs1,.,.,.,52.9,.,.
COc1ccc(NC(=O)c2cc(C)nc3ccccc23)c(OC)c1,.,.,.,.,.,.
O=C(Nc1cccc(-c2cn3cccnc3n2)c1)c1ccco1,.,.,.,.,.,.
CCCCc1[nH]c(=O)c(C#N)c2c1CSC(C)(C)C2,22475,.,.,.,.,.
CCc1nnc(NC(=O)c2cccc(S(=O)(=O)N3CCc4ccccc43)c2)s1,.,.,.,.,.,.
Nc1c(C(=O)NC2CCCC2)sc2nc(-c3cccs3)ccc12,.,.,.,52,.,.
SMILES,Autofluor counter,BoNT-A LC inh2,BoNT F protease,MazF activator,BH1578 lux ind,Anthrax LF inh2
COc1cc(NC(=O)Cn2c(C)cc3ccccc3c2=O)cc(OC)c1OC,.,.,.,.,.,.
O=C(NC1CCCCC1)n1c(=O)oc2ccccc21,23174,.,.,.,.,.
CC(C)CC(=O)NC(=S)NNC(=O)c1ccc([N+](=O)[O-])cc1,.,.,.,.,.,.
COC(=O)CN(C)C1CC(=O)N(c2ccc(Cl)cc2)C1=O (centres undefined),22599,.,.,.,.,.
CSc1nc(N(C)CCO)c2sc3nc(-c4ccco4)c4c(c3c2n1)CCC4,22092,?,.,.,.,.
CCOC(=O)c1[nH]c(COC(=O)CCOc2ccccc2OC)c(C(=O)OCC)c1C,23144,?,.,.,.,.
COc1ccc(NC(=O)Nc2nnc([C@@H]3C[C@H](O)[C@@H](CO)O3)s2)cc1,.,.,.,/,.,.
COc1cc2c(cc1OC)-c1cc(Nc3ccc(F)cc3)nc(=O)n1CC2,.,.,.,.,.,.
CCCCn1c(O)c(C(C)=NCc2cc(OC)cc(OC)c2)c(=O)[nH]c1=O,.,.,.,.,/,.
Cc1ccc(NC(=O)NC2CCCCC2)cc1Cl,21618,.,.,.,.,.
CC(C)NC(=S)N1CCN(Cc2ccc3c(c2)OCO3)CC1,.,.,.,.,.,.
COc1cc(C(=O)Nc2ccc3c(c2)OCCO3)c(-n2cnnn2)cc1OC,22353,.,.,.,.,.
CCN1CCC(NC(=O)c2cc(OC)c(OC)cc2OC)CC1,21698,?,.,.,.,.
Oc1ccccc1-c1nc(NCc2ccccc2)c2ccccc2n1,.,.,.,63.5,.,.
Cc1cc2nc(-c3ccccn3)c(-c3ccccn3)nc2cc1C,.,.,.,/,.,.
CC1CN(c2cc3nccnc3cc2F)CC(C)O1 (centres undefined),16271,?,.,.,.,.
CCC1(CC)C(=O)NC(=NCCc2c[nH]c3ccccc23)NC1=O,17043,.,.,.,.,.
COc1cc(OC)c(C2CC(=O)N3CN(c4ccccc4)CSC3=C2C#N)cc1OC (centres undefined),20460,?,.,.,.,.
CCCCn1c(SCC(=O)NC(=O)Cc2ccccc2)nc2ccccc2c1=O,.,.,.,.,.,.
CN(C)c1ccc(N/C=C/C(=O)c2ccc(F)cc2)cc1,20250,?,.,105,.,.
CC(=O)CC(=O)NC1CCc2ccccc21 (centres undefined),.,.,.,.,.,.
Cc1ccc2cccnc2c1NC(=S)NC(=O)c1ccccc1,22969,?,.,.,.,.
CCOC(=O)C1=C(COC(=O)Cc2ccc(Br)cc2)NC(=O)NC1C (centres undefined),.,.,.,.,.,.
COc1ccccc1C(=O)COC(=O)c1c(-c2ccccc2)noc1C,/,/,/,.,.,/
Cc1cccc(C)c1NC(=S)N/N=C/c1ccc(OCCC(C)C)cc1,20711,.,.,.,.,.
SMILES,Autofluor counter,BoNT-A LC inh2,BoNT F protease,MazF activator,BH1578 lux ind,Anthrax LF inh2
COc1cccc(CNC(=O)CSc2nnc3c(n2)[nH]c2ccccc23)c1,.,.,.,.,.,.
CCOC(=O)Nc1ccc2c(c1)Nc1ccccc1S2,20181,?,.,.,.,.
CCCCSc1cc(=O)n(-c2ccccc2)nc1C(=O)OCC,23302,.,.,.,.,.
CCOc1ccc(S(=O)(=O)N2CCC(C(=O)NCCc3ccccc3)CC2)cc1,.,.,.,.,.,.
Cc1sc2nc(CN3CCCC3)nc(N3CCN(S(=O)(=O)c4cccs4)CC3)c2c1C,24350,?,.,.,.,.
Cc1onc(-c2ccccc2Cl)c1C(=O)NCC(=O)O,.,.,.,.,.,.
Oc1ccc2c(c1)C1CCCC1(N1CCOCC1)O2 (centres undefined),.,.,.,.,.,.
CCC12CN3CCN(CC(C3)C1O)C2 (centres undefined),.,.,.,.,.,.
CCCCSc1nnc(-c2cc(Br)ccc2N)c(=O)[nH]1,20791,?,.,.,.,.
